MCF10A rereplic = DNA re-replication induction in MCF 10a cells; MCF 10A DNA re-replication, Hoechst nuclear intensity, 48 h; Potency, µM (top dose mostly 46.1 µM), for the others: at the top dose activity, positive = re-replication, most hits filed as activators; 2.9% of 350,000 active; also: potency is read from the fitted curve at half-maximal effect; % of control where 0% means no effect; nearly all actives have a fitted effect of over 50% in size
IL1B secr inh = blocks inflammasome-driven IL-1 beta release; THP-1 LPS/ATP IL-1B secretion, AlphaLISA, 16 h; hits give low values; activity change, % at 57.5 µM; 4.7% of 360,000 active; in the data active = activity change below about -50%; inconclusive = mostly about -30% to -49%; also: % is scaled to controls: 0 for no effect and ±100 for the full control effect
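Secreted IL-1B measured by AlphaLISA bead assay after 16 h compound exposure of THP-1 cells; compounds (final up to 57.5 uM) added 1 h before LPS (250 ng/mL) and ATP (1.25 mM) stimulation; lower signal means less secretion.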
Chronic BCR inh = chronic active BCR signaling inhibition | AID 493014 | Potency, µM (highest dose often 46.1 µM), for the others: top-dose activity change, negative = inhibition, actives largely listed as inhibitors | 0.05% of 340,000 active | ABC-DLBCL IkBa-CBG/CBR reporter, luminescence ratio, 4 h; active = well fitted inhibition curve with a large enough effect in the signal ratio, with a control signal flat, not every such curve was filed as active; inconclusive = small, poorly fitted or top-dose-only effect, or effect the other way, or a change in a side signal; the % refers to the signal ratio;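 also: potency is read from the fitted curve at half-maximal effect; plate controls were basal doxycycline-induced cells for no effect and cells given 10 µM MG132 for full effect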
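TMD8 ABC-DLBCL cells carrying doxycycline-inducible green luciferase fused to IkappaBalpha plus unfused red luciferase were exposed to compounds (up to 46 uM) for 4 hrs at 37C. Activity came from the overlap-corrected green/red luminescence ratio.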
TDP1 cell CPT = DT40-hTDP1 cell growth loss with CPT. Potency, µM (doses to about 46.2 µM), for inactives: top-dose activity change, negative = growth inhibition, actives largely listed as inhibitors. chicken DT40 Tdp1-/-;hTDP1 cells + 20 nM CPT, ATP luminescence, 48 h. AID 686979. 12% of 420,000 active; also: potency is read from the fitted curve at half-maximal effect; % is scaled to controls: 0 for no effect and ±100 for the full control effect; nearly all actives have a fitted effect of over 55% in size
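Chicken DT40 Tdp1-/- cells complemented with human TDP1, 400 cells/well, exposed to compounds plus 20 nM camptothecin for at least 48 h at 37 C; viability read as ATP content by CellTiter-Glo luminescence.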
TDP1 cell noCPT = qHTS for Inhibitors of human tyrosyl-DNA phosphodiesterase 1 (TDP1): qHTS in cells in absence of CPT | DT40 Tdp1-/- hTDP1 cells, no CPT, ATP luminescence, 48 h | Potency, µM (titrated, usually from 46.2 µM), inactives show at the top dose activity change, negative = growth inhibition, hits mostly inhibitors | 15% of 420,000 active | AID 686978, 2013; also: potency is read from the fitted curve at half-maximal effect; % is scaled to controls: 0 for no effect and ±100 for the full control effect; nearly all actives have a fitted effect of over 55% in size
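Compound effects on proliferation are scored in DT40 Tdp1-/-;hTDP1 cells in the absence of CPT. ATP levels (CellTiter-Glo luminescence) are recorded after a ≥48 hr, 37 °C incubation.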
SW480 rereplic = DNA re-replication induction in SW480 cells; SW480 DNA re-replication, Hoechst DNA content imaging, 48 h; Potency, µM (titrated, usually from 46.1 µM), for the others: at the highest dose re-replication activation, hits mostly activators; 1.8% of 340,000 active; also: potency is read from the fitted curve at half-maximal effect; % of control where 0% means no effect; nearly all actives have a fitted effect of over 55% in size
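Readout is total intensity of Hoechst-stained nuclei, excited at 405 nm and collected at 500-530 nm. Compound treatment lasted 48 hr at 37 C in 5% CO2 before staining.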
Starred values were filed as active, the others as inactive; [ ] = remark or other dose. Shown are actives, neighbours in structure and some others; about 19% of the full set was active somewhere. Unless noted, calls follow the shape of the dose curve; as a rule, active = well fitted curve in the direction sought with a large enough effect; inconclusive = small, poorly fitted or top-dose-only effect, or another doubt; inactive = no such curve, though single readings can be large; an effect the other way counts as inactive or inconclusive.

CCCn1c(=O)c2sccc2n2c(CCCC(=O)N3CCN(c4ccccc4OC)CC3)nnc12 was read as TDP1 cell CPT 18µM* and TDP1 cell noCPT inconclusive.
Screening COc1cccc(C2CC(c3ccccc3)Nc3ncnn32)c1 (centres undefined) returned MCF10A rereplic 5%, IL1B secr inh -5, Chronic BCR inh -1%, TDP1 cell CPT -6%, TDP1 cell noCPT -27% and SW480 rereplic 4%.
CCN(C(=O)COC(=O)C12CC3CC(CC(NC(C)=O)(C3)C1)C2)C1CCCCC1 was read as MCF10A rereplic 5%, IL1B secr inh 15, Chronic BCR inh -2%, TDP1 cell CPT inconclusive, TDP1 cell noCPT 21µM* and SW480 rereplic -8%.
Screening COc1ccc(-c2csc(NC(=O)CSc3nc(C)cs3)n2)cc1 returned MCF10A rereplic -2%, IL1B secr inh 34, TDP1 cell CPT -30%, TDP1 cell noCPT inconclusive and SW480 rereplic -11%.
For COCCNC(=O)c1cc2c(c(-c3cccc(-c4cccc(OC)c4)c3)n1)[C@H](CCO)N(S(=O)C(C)(C)C)C2 (some centres undefined) the results were IL1B secr inh -20, TDP1 cell CPT inconclusive and TDP1 cell noCPT inconclusive.
For O=c1[nH]c(=S)[nH]cc1Oc1ccc(Cl)cc1Cl the results were MCF10A rereplic 9%, IL1B secr inh 8, Chronic BCR inh 3%, TDP1 cell CPT -14%, TDP1 cell noCPT -5% and SW480 rereplic 0%.
COc1ccc(C(C#N)=Cc2cccc(OC)c2OC)cc1 was read as IL1B secr inh 6, TDP1 cell CPT inconclusive and TDP1 cell noCPT 23µM*.
For CC(=O)N(Cc1ccc2c(c1)OCO2)Cc1cc2ccc(C)cc2nc1-c1cccc(C)c1 the results were TDP1 cell CPT inconclusive and TDP1 cell noCPT 0.46µM*.
For C=CCOc1ccc(/C=C2/C(=O)ON=C2C)cc1OC the results were MCF10A rereplic inconclusive, IL1B secr inh -97*, Chronic BCR inh -4%, TDP1 cell CPT inconclusive, TDP1 cell noCPT inconclusive and SW480 rereplic inconclusive.
COc1ccc(-n2c(=O)c3c4c(sc3n(Cc3ccc(F)cc3)c2=O)CCCC4)c(OC)c1 was read as TDP1 cell CPT 21µM* and TDP1 cell noCPT 15µM*.
Screening CCN1CCN(CCCNC(=O)c2cc3c(=O)n(C)c4ccccc4c3s2)CC1 returned TDP1 cell CPT inconclusive and TDP1 cell noCPT 10µM*.
`Cc1noc(C)c1CSc1ccccc1C(=O)N1CCN(c2ccccc2)CC1` gave MCF10A rereplic inconclusive, IL1B secr inh 2, Chronic BCR inh 14%, TDP1 cell CPT inconclusive, TDP1 cell noCPT inconclusive and SW480 rereplic -5%[9.22 µM].
`O=C(O)c1ccccc1SC1CC(=O)N(c2cccc3ccccc23)C1=O` (centres undefined) gave MCF10A rereplic inconclusive, IL1B secr inh -6, Chronic BCR inh inconclusive, TDP1 cell CPT 1.8µM*, TDP1 cell noCPT 2.6µM* and SW480 rereplic -12%.
`Cc1c(C(=O)N2CCOCC2)sc(NC(=O)CCl)c1C#N` gave MCF10A rereplic inconclusive, IL1B secr inh -22, Chronic BCR inh -1%, TDP1 cell CPT 13µM*, TDP1 cell noCPT 12µM* and SW480 rereplic 25%.
For O=C(CC1C=CCC1)Nc1ccccc1 (centres undefined) the results were MCF10A rereplic -21%, IL1B secr inh -17, TDP1 cell CPT 13%, TDP1 cell noCPT -3% and SW480 rereplic -4%.
For O=C(c1cccc(Cl)c1)N1CCN(Cc2ccc3c(c2)OCO3)CC1 the results were MCF10A rereplic -5%, IL1B secr inh -9, Chronic BCR inh -1%, TDP1 cell CPT 4%, TDP1 cell noCPT -10% and SW480 rereplic -4%.
For CC(=O)Oc1ccc(C(=O)Nc2ccccc2NC(=O)c2ccc(OC(C)=O)cc2)cc1 the results were MCF10A rereplic 8%, IL1B secr inh 1, Chronic BCR inh inconclusive, TDP1 cell CPT -14%, TDP1 cell noCPT -12% and SW480 rereplic -8%.
CC(C)(C)NC(=O)C(c1ccccn1)N(C(=O)c1csnn1)C1CCCCC1 (centres undefined) was read as MCF10A rereplic -8%, IL1B secr inh -16, Chronic BCR inh 11%, TDP1 cell CPT 8%, TDP1 cell noCPT -24% and SW480 rereplic -11%.
O=C(c1ccc(Br)s1)N1CCN(C/C=C/c2ccccc2)CC1 was read as MCF10A rereplic 19%, IL1B secr inh -8, Chronic BCR inh 1%, TDP1 cell CPT inconclusive, TDP1 cell noCPT inconclusive and SW480 rereplic -1%.
Screening N#C/C(=C\c1cc(Cl)ccc1O)C(=O)NC1CCCCC1 returned MCF10A rereplic -2%, IL1B secr inh -17, Chronic BCR inh 2%, TDP1 cell CPT inconclusive, TDP1 cell noCPT inconclusive and SW480 rereplic 22%.
Screening Cc1cccc2cc(/C=N/NC(=O)[C@H]3C[C@@H]3c3ccccc3)c(Cl)nc12 returned MCF10A rereplic inconclusive, IL1B secr inh 31, Chronic BCR inh inconclusive, TDP1 cell CPT -1%, TDP1 cell noCPT 0% and SW480 rereplic 10%.
Screening Cc1ccc([C@H]2C(C(=O)O)=CC[C@@H](c3ccc4c(c3)OCO4)N2S(=O)(=O)c2ccc(C)cc2)cc1 returned MCF10A rereplic -65%, IL1B secr inh 4, Chronic BCR inh 1%, TDP1 cell CPT -23%, TDP1 cell noCPT -28% and SW480 rereplic -5%.
`COc1ccc(C(=O)Nc2cccc(OC(=O)c3ccc(C)c(C)c3)c2)cc1` gave MCF10A rereplic 1%, IL1B secr inh 0, Chronic BCR inh -12%, TDP1 cell CPT -75%, TDP1 cell noCPT 23µM* and SW480 rereplic 0%.
COc1ccc(-c2noc(CSc3nnc(-c4ccc(Cl)cc4)n3C)n2)cc1OC was read as TDP1 cell CPT inconclusive and TDP1 cell noCPT 16µM*.
